The campaign covered roughly 420,000 compounds. About 64,000 (15%) were called active. Inconclusive results (about 27%) are left out. Calls follow the shape of the dose curve; as a rule, active = well fitted inhibition curve with a large enough effect; inconclusive = small, poorly fitted or top-dose-only effect; inactive = flat fitted curve, though single readings scatter. A selection follows. A call without a number means that no potency is given here. Square brackets hold non-standard residues; d marks the D form. Peptide text beside a SMILES is read from it. * marks the point of attachment. ξ: configuration not given here. Cbz = O=C(OCc1ccccc1)*; ξL = CC(C)CC(N)C(=O)O; ξP = O=C(O)C1CCCN1
Potency is read from the fitted curve at half-maximal effect.

The nature of the experiment: qHTS for Inhibitors of human tyrosyl-DNA phosphodiesterase 1 (TDP1): qHTS in cells in absence of CPT. Also: nearly all actives have a fitted effect of over 55% in size. The note with it: DT40 Tdp1-/- hTDP1 cells, no CPT, ATP luminescence, 48 h; activity change, negative = growth inhibition: at 46.2 µM (top of the series). The method in brief: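 Growth kinetics read by CellTiter-Glo luminescence after ≥48 hr at 37 °C. Cells: DT40 Tdp1-/- stably carrying human TDP1, 400 per well, compound exposure in the absence of CPT (DMSO vehicle).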
In general terms: Quantitative high-throughput screening tests each substance at several concentrations.
Regarding `COCCNc1nc2nonc2nc1N1CCCC1c1nccs1` (stereo not given), the Potency entry was “inactive”.

As to `COc1cc(OC)cc(C(=O)OCC(=O)Nc2ccc(F)cc2F)c1`, the Potency result is “inactive”.

Turning to `Cc1ccc(S(=O)(=O)CCC(=O)OCc2ccccc2)cc1`, the Potency result is “inactive”.

Consider `O=C(NNS(=O)(=O)c1ccc(Cl)cc1)C1CCN(Cc2ccccc2)CC1`, for which the Potency result is “inactive”.

Consider `CCN(CC)S(=O)(=O)c1ccc(NC(=O)c2cccnc2Cl)c(NC(=O)c2cccnc2Cl)c1`, for which the Potency result was “inactive”.

Turning to `CC(=O)CCC(=O)c1ccc2ccccc2c1`, the Potency entry was “inactive”.

`CCS(=O)(=O)N1CCC(C(=O)N2CCN(c3ccccc3)CC2)CC1`: the Potency entry was “inactive”.

Consider `CCc1ccccc1NC(=O)Cn1c(=O)n(-c2cccc(C)c2)c(=O)c2c1c1cc(OC)ccc1n2C`, for which the Potency was 2.06 µM (active).

With `O=C(NCCCNC(=O)NC1CCCCC1)NC1CCCCC1`, the Potency entry was “inactive”.

For the molecule `CCCCOc1ccc(NC(=O)[C@@H]2CCCN2C(=O)C2CCN(S(=O)(=O)c3ccc(C)cc3)CC2)cc1`, the Potency entry is “inactive”.

As to `CCCc1nc(-c2cc3cc(C)ccc3[nH]c2=O)no1`, the Potency result was “inactive”.

Consider `CCOc1cc2[nH]c(=O)n(CCC(=O)NCc3ccc(OC)cc3)c(=O)c2cc1OCC`, for which the Potency entry is “inactive”.

In the case of `O=C(COC(=O)c1ccccc1)Nc1cccc(S(=O)(=O)N2CCOCC2)c1`, the Potency entry is “inactive”.

For the molecule `CCOc1ccccc1NC(=O)NC1CCCCCCC1`, the Potency entry was “inactive”.

For `CCN(CC)CCNC(=O)c1ccc(NC(=O)c2cc(-c3ccncc3)nc3ccccc23)cc1`, the Potency was 23.1 µM (active).

For `Cc1ccc(C)c(N2CCN(C(=O)Cn3nc(C)c4sc5ccccc5c4c3=O)CC2)c1`, the Potency is 23.1 µM (active).

As for `Brc1ccc(-c2nnc(-c3ccccc3)o2)o1`, the Potency entry is “inactive”.

Regarding `CC1CN(C(=O)COC(=O)c2cccc(NS(=O)(=O)c3ccccc3)c2)CC(C)O1` (stereo not given), the Potency result was “inactive”.

Consider `CC(=O)Nc1ccc(S(=O)(=O)Oc2ccc(Br)cc2C(=S)N2CCOCC2)cc1`, for which the Potency entry is “inactive”.

Take `NC(=O)c1ccc(N2CCOCC2)nc1`: the Potency entry was “inactive”.

With `CC(=O)c1ccc(NC(=O)c2sc3nc4n(c(=O)c3c2C)CCCCC4)cc1`, the Potency was 13 µM (active).

For `O=C(CSc1nc(Nc2ccccc2)nc(N2CCOCC2)n1)Nc1cc(Cl)ccc1O`, the Potency was 29.1 µM (active).

As for `CCOC(=O)CSc1nnc(-c2ccco2)n1C`, the Potency result is “inactive”.

For the molecule `CC(=O)c1ccc(NC(=O)C2CCN(S(=O)(=O)c3c(C)noc3/C=C/c3ccc(C)cc3)CC2)cc1`, the Potency entry was “inactive”.

In the case of `CCCc1[nH]nc2c1C(c1ccc(Br)s1)C(C#N)=C(N)O2` (stereo not given), the Potency was 7.31 µM (active).

Regarding `CCC(=O)N1CCN=C1SCc1ccc(F)cc1`, the Potency entry was “inactive”.

As for `CC(C)(CNC(=O)Cc1ccc(Cl)cc1Cl)N1CCOCC1`, the Potency entry is “inactive”.

For the molecule `COc1ccc(C2CC(=O)Oc3ccc(C(C)(C)C)cc32)cc1` (stereo not given), the Potency result was “inactive”.

For the molecule `CCOC(=O)c1cc(-c2ccc(F)cc2)n(CC(=O)NCc2ccccn2)c1C`, the Potency result was “inactive”.

Consider `O=C(CSc1ncnc2sccc12)NC1CCS(=O)(=O)C1` (stereo not given), for which the Potency entry was “inactive”.

In the case of `CCc1ccc(NC(=O)N2CCc3ccccc3C2)cc1`, the Potency entry is “inactive”.

For the molecule `O=C(CSCC(=O)Nc1cccc([N+](=O)[O-])c1)Nc1ccccc1`, the Potency result is “inactive”.

As to `Cc1ccc2c(C)nc(N3CCCC(C(=O)NC(C)(C)CO)C3)nc2c1` (stereo not given), the Potency entry is “inactive”.

For `CCOc1ccc(S(=O)(=O)N(CC(=O)NCC(F)(F)F)Cc2ccco2)cc1`, the Potency entry was “inactive”.

In the case of `C=CCOc1nc2c(c(=O)n(C)c(=O)n2C)n1Cc1ccc(Cl)cc1Cl`, the Potency is 14.6 µM (active).

For `CCOC(=O)N1CCN(CCC(=O)Nc2ccccc2)CC1`, the Potency result is “inactive”.

With `COc1ccc(C(=O)NCC2CCCCC2)cc1S(=O)(=O)N1CCCC1`, the Potency result is “inactive”.

For `CCN(C(=O)COC(=O)c1ccccc1O)c1cccc2ccccc12`, the Potency entry is “inactive”.

Take `COc1ccc(C)cc1S(=O)(=O)NCCc1ccccc1`: the Potency result is “inactive”.

With `COc1ccccc1C(=O)N/C(=C/c1ccc2c(c1)OCO2)C(=O)Nc1cccc(C(=O)O)c1`, the Potency result was “inactive”.

As to `Cc1cccc(N2CCN(c3c(CN4CCCC4)c(=O)oc4ccccc34)CC2)c1C`, the Potency result was “inactive”.

With `COc1ccc(CNC(=O)C(=O)NCC2OCCN2C(=O)c2ccc(OC)cc2)cc1` (stereo not given), the Potency entry is “inactive”.

In the case of `COc1ccc(S(=O)(=O)n2nc(C)c(S(=O)(=O)N3CCOCC3)c2C)cc1`, the Potency entry was “inactive”.

Turning to `CC1CC(c2ccccc2)n2nc(NC(=O)c3cccs3)nc2N1` (stereo not given), the Potency entry was “inactive”.

For `COc1cc(NC(=S)N2CCCC(C)C2)cc(OC)c1OC` (stereo not given), the Potency result is “inactive”.

Take `CCOC(=O)c1c(C)oc2nc(C)nc(Nc3ccc(CC)cc3)c12`: the Potency result was “inactive”.

With `CCOc1ccc(CCNC(=O)c2csc3c2CCCCC3)cc1`, the Potency result was “inactive”.

Consider `CCCNC(=O)c1ccc(N2CCC3(CC2)CC(c2ccc(Cl)cc2)=NO3)c([N+](=O)[O-])c1`, for which the Potency was 20.6 µM (active).

Take `CC(CNC(=O)c1ccc(N)cc1)NC(=O)c1ccc(N)cc1` (stereo not given): the Potency result was “inactive”.

On to `COc1ccc(CCNC(=O)CCCn2c(=O)c3ccccc3n(Cc3ccc(F)cc3Cl)c2=O)cc1OC`, for which the Potency result is “inactive”.

On to `COc1cccc(N2CCN(C3CC(=O)N(c4ccc(Cl)cc4)C3=O)CC2)c1` (stereo not given), for which the Potency result is “inactive”.

Take `Cc1nn(CCOc2ccccc2)c(=O)n1-c1ccccc1F`: the Potency result is “inactive”.

Consider `COc1ccc(-c2cnc(SCCNC(=O)c3ccc4c(c3)OCO4)[nH]2)cc1`, for which the Potency entry was “inactive”.

`c1csc(CN2CCN(Cc3cccs3)C2c2cccs2)c1`: the Potency entry is “inactive”.

In the case of `CC(C)NC(=O)C(=O)NCCN1CCN(S(=O)(=O)c2ccc(Cl)cc2)CC1`, the Potency entry was “inactive”.

As to `COc1ccccc1-c1ccc(C(=O)N(C)C(C)c2ccon2)c(N2CCN(c3ccccc3F)CC2)n1` (stereo not given), the Potency result is “inactive”.

As to `CC(C)CC(NC(=O)C1CCCN1C(=O)[C@@H](C)NC(=O)OCc1ccccc1)C(=O)NCC(N)=O` (stereo not given in full) (Cbz-[dA][ξP][ξL]G-NH2), the Potency entry was “inactive”.

Turning to `CCOC(=O)NC(C(F)(F)F)(C(F)(F)F)P(=O)(c1ccccc1)c1ccccc1`, the Potency entry is “inactive”.

For `CCOC(=O)C1=CC[C@@H](c2ccncc2)N(S(=O)(=O)c2ccc(C)cc2)C1`, the Potency is 23.1 µM (active).

In the case of `CCOc1ccc(-c2cn(S(=O)(=O)c3cccc4nsnc34)nc2N)cc1`, the Potency entry is “inactive”.

Regarding `COC(=O)Cc1ccc(NC(=S)NCc2ccccc2)cc1`, the Potency entry was “inactive”.

On to `Cc1cc(C)nc(/N=C2\NC(=O)CC(C(=O)O)N2c2ccc(Cl)cc2Cl)n1` (stereo not given), for which the Potency result was “inactive”.

For `CC(=O)Nc1cccc(Nc2nc(-c3cccs3)nc3ccccc23)c1`, the Potency was 8.2 µM (active).

As to `CCOC(=O)COc1ccc(Cl)cc1C1NC(=O)NC(C)=C1C(C)=O` (stereo not given), the Potency entry is “inactive”.

As for `CCn1nc(C)c(NC(=O)/C=C/c2ccc(OC)c(COc3ccc(Br)cc3)c2)c1C`, the Potency was 20.6 µM (active).

As to `CC1C(=O)Nc2ccccc2N1C(=O)c1c(F)cccc1F` (stereo not given), the Potency result was “inactive”.

Turning to `O=C1C=C(NCCNc2c(F)c(F)c(CO)c(F)c2F)CCC1`, the Potency entry is “inactive”.

For the molecule `CN(C)c1ccc(CSc2ccccc2)cc1`, the Potency result is “inactive”.

`Cc1ccccc1C(=O)NC(=S)Nc1ccc(N2CCN(C(=O)c3ccccc3)CC2)cc1`: the Potency was 10.3 µM (active).

As for `CCCN(CCc1ccccc1)C1CCc2c(O)cccc2C1` (stereo not given), the Potency was 11.6 µM (active).
